Screen size: about 360,000 compounds; about 460 (0.13%) were called active.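 The calls were made as follows: active = inhibition above the mean inhibition of all tested compounds plus 3 SD (cut at about 73% in these data); inactive = the rest.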 Shown is part of a subset that was picked to be rich in actives.

Sequence of Nuclear receptor subfamily 5 group A member 2 (Homo sapiens) (O00482 whole entry, looked up): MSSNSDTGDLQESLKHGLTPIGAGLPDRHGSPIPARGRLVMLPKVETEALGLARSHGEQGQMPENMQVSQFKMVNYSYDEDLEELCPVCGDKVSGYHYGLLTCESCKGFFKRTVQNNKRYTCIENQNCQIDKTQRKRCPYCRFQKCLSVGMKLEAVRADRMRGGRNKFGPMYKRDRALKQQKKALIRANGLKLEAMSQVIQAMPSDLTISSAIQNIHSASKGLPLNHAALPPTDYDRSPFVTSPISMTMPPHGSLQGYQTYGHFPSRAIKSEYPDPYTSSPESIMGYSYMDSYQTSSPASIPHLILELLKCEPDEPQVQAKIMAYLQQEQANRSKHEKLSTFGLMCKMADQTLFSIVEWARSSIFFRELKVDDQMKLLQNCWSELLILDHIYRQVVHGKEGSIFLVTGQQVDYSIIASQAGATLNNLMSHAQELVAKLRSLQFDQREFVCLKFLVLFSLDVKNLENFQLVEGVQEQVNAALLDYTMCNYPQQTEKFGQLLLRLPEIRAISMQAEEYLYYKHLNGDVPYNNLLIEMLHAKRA

The test addresses Nuclear receptor subfamily 5 group A member 2 (Homo sapiens) (UniProt O00482). The test can be described thus: reduction of NR5A2-driven StAR reporter activity – cell-based, luminescence, HEK293T, StAR-luciferase reporter, primary screen (AID 602396).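 Also: 0% = DMSO wells and 100% = reporter-only cells lacking LRH-1.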 The conditions noted are these: LRH-1 transfected, 24 h, at 3.6 µM, stronger effect = higher value.
As to `Cc1cc(N2CCCC2=O)cc(C)c1S(N)(=O)=O`, the inhibition – broadly, the change of the read-out against control, counted positive when it falls – was 7.43% (inactive). Consider `COC(=O)Cc1cnc(NC(=O)CSc2nc(C(C)C)cc(=O)[nH]2)s1`, for which the inhibition is 7.32% (inactive).

For the compound `COc1cccc2c1C(=O)c1c(O)c3c(c(O)c1C2=O)CC(O)(C(C)=NNC(=O)c1ccc(Cl)c(Cl)c1)CC3OC1CC(N)C(O)C(C)O1` (stereo not given), the inhibition was 95.6% (active). On to `CN(CCc1ccccn1)C(=O)c1ccc(OC2CCN(Cc3ccccn3)CC2)cc1`, for which the inhibition is -11.4% (inactive). Under `OCC(O)CN(c1ccccc1)c1ccccc1` (stereo not given) stands 9.64% (inactive). As for `[2H]C(CCOS(N)(=O)=O)c1ccccc1` (stereo not given), the figure is 3.1% (inactive); as for `O=C(CSc1ccccn1)Nc1nc2c(ccc3ccccc32)s1`, -23.7% (inactive); as for `CCOC(=O)CSC1=N/C(=C/c2ccc(-n3cncn3)cc2)C(=O)N1C(C)=O`, 11.2% (inactive).

Consider `C[C@@H]1CN([C@@H](C)CO)C(=O)CCCn2cc(nn2)CO[C@H]1CN(C)S(=O)(=O)c1ccc(-n2cccn2)cc1`, for which the inhibition is 1.12% (inactive). As for `C=CCn1c(C)cc(C2=NNC(=NCC)SC2)c1C`, the figure is 84.2% (active); as for `C/C=C(/C)C(=O)O[C@@H]1c2cc3c(c4c2[C@@]2(CO4)C(=O)C(OC)=C(OC)C=C2C[C@@H](C)[C@H]1C)OCO3`, 8.2% (inactive); as for `CC1(C)CC(N2CCN(C(c3ccccc3)c3ccccc3)CC2)=CC(=[N+]2CCCCC2)C1`, 91.7% (active). As for `CC(C)CCC(=O)Nc1cc(S(=O)(=O)N2CCOCC2)ccc1N1CCCC1`, the figure is 6.05% (inactive); as for `COc1ccc(N(C(=O)c2ccc(C)cc2)S(=O)(=O)c2cccs2)cc1`, 2.34% (inactive). Take `NC(=NC(=O)c1ccccc1)C1=C(O)CCC1=O`: the inhibition is -13.8% (inactive). Consider `O=C(Nc1ccccc1N1CCOCC1)c1ccc(OCc2cscn2)cc1`, for which the inhibition was 3.78% (inactive). Under `COc1ccc(C2(C)ON(c3ccccc3C(F)(F)F)C2=O)cc1` (stereo not given) stands -1.81% (inactive). As to `COC(=O)[C@]1(C)N[C@H](CN(C)C(=O)c2ccc(C(C)(C)C)cc2)[C@@H]2C(=O)N(C)C(=O)[C@@H]21`, the inhibition is -20.1% (inactive). Consider `CCCn1c(C)cc(C(=O)COC(=O)c2c(C)nn(-c3ccccc3)c2C)c1C`, for which the inhibition is 7.52% (inactive). On to `COc1ccc(OCCn2ccnc2C)cc1`, for which the inhibition is 10.9% (inactive). On to `COCCCN1C(=O)C(=O)/C(=C(/O)c2ccc(S(=O)(=O)N3CCOCC3)cc2)C1c1ccc(F)cc1` (stereo not given), for which the inhibition was 9.93% (inactive). In the case of `CCC(=O)N(C)C(c1ccccc1Cl)c1nnnn1-c1c(C)cccc1C` (stereo not given), the inhibition was 1.16% (inactive).

In the case of `CC1CC(C)(C)CC2(C1)NC(=O)N(CC(=O)Nc1nccs1)C2=O` (stereo not given), the inhibition was -13.1% (inactive).

Turning to `COc1ccc(Cn2c(-c3ccc(Cl)cc3)c[n+]3ccccc23)cc1`, the inhibition is -37.2% (inactive).

For the compound `COc1ccc(S(=O)(=O)N2CCOC23CCN(S(=O)(=O)c2ccc([N+](=O)[O-])cc2)CC3)cc1`, the inhibition is 4.75% (inactive). Consider `CCOC(=O)N1CCN(S(=O)(=O)c2cc3c(cc2C)NC(=O)CO3)CC1`, for which the inhibition is 12.8% (inactive). For `CC[C@H](C)[C@@H](C(=O)N1CCNCC1)n1cc([C@@H](N)Cc2ccc(O)cc2)nn1`, the inhibition was 5.8% (inactive). Under `N#Cc1ccc(CN2CCN(CC(=O)Nc3ccccc3C(=O)NC3CC3)CC2)cc1` stands 9.21% (inactive). Regarding `CCc1ccc(NC(=O)CCNS(=O)(=O)c2cccs2)cc1`, the inhibition was -12.4% (inactive). Under `O=C(Nc1ccc(Cl)c(Cl)c1)N1CC=C(c2ccccc2)CC1` stands -22.6% (inactive). As for `CCCCn1c(=S)[nH]c2ncccc2c1=O`, the figure is 0.69% (inactive). As for `CC(Sc1nnc(-c2cccs2)n1C1CC1)C(=O)NCC1CCCO1` (stereo not given), the figure is -12.2% (inactive); as for `C=CCn1c2ccccc2c2nnc(SCc3[nH]c(=O)[nH]c3C(=O)CCCCC(=O)OCC)nc21`, 9.39% (inactive); as for `COc1ccccc1-n1ccnc(SCC(=O)NC2CCCCC2)c1=O`, 1.62% (inactive).

For the compound `Cc1cc(NC(=O)CS(=O)(=O)c2cn(C)c3ccccc23)no1`, the inhibition is -3.59% (inactive).

As to `CC(C)=NN1C(=O)c2ccccc2NC1(C)C`, the inhibition is -62.5% (inactive).

For the compound `CC1(C)CC(=O)C=C(c2ccc3ncccc3c2)C1`, the inhibition is 47.8% (inactive).

Regarding `CCOCCCNC(=O)C(NC(=O)c1ccc(=O)[nH]c1)c1ccc(Cl)cc1` (stereo not given), the inhibition was 11.9% (inactive).

Turning to `CC(C)N(C)C(=O)CCc1nnc(CCc2c[nH]c3ccccc23)o1`, the inhibition is 18.1% (inactive). In the case of `CCOc1ccc(Br)cc1S(=O)(=O)Nc1ccc(C(=O)OC(C)C(=O)N(C)c2ccccc2)cc1` (stereo not given), the inhibition was -9.98% (inactive).

On to `COc1ccc(C2CC(=O)Oc3ccc(C(C)(C)C)cc32)cc1` (stereo not given), for which the inhibition was 21.2% (inactive). As for `CCCCCCNC(=O)O[C@]12C[C@@H](C(=O)OC)[C@@H](C(=O)OC)C[C@@]1(O)CN(S(=O)(=O)c1ccc(C)cc1)C2`, the figure is -18% (inactive). As for `NS(=O)(=O)c1ccc(NC(=O)/C=C/c2ccccc2Cl)cc1`, the inhibition is -11.9% (inactive). As for `COc1ccc(S(=O)(=O)N2CCCCC2)cc1NC(=O)C1CC(=O)N(c2ccc3c(c2)OCCO3)C1` (stereo not given), the figure is 8.99% (inactive); as for `CC(=O)N1CCC(C(=O)OCc2ccc(Cl)cc2)(c2ccccc2)CC1`, -12.7% (inactive). As for `c1ccc(-c2nccc(-c3ccc(-n4cnc5ccccc54)cc3)n2)nc1`, the figure is 5.78% (inactive).

Regarding `Cc1ccc(C(=O)COC(=O)CCN2C(=O)C3C4CC(C(Br)C4Br)C3C2=O)cc1` (stereo not given), the inhibition was -1.24% (inactive).

On to `O=C(CC(O)(C(F)(F)F)C(F)(F)F)Nc1ccc(Cl)c(Cl)c1`, for which the inhibition was 100% (active). As for `COCCN(C(=O)C(C)N1C(=O)c2ccccc2C1=O)c1c(N)n(CC(C)C)c(=O)[nH]c1=O` (stereo not given), the inhibition is -4.66% (inactive). As for `Cc1cc(C)cc(NS(=O)(=O)c2ccc(Oc3ncc(C(F)(F)F)cc3Cl)cc2)c1`, the inhibition was 3.47% (inactive). Under `COc1ccc(Cl)cc1NS(=O)(=O)c1cccc(C(=O)NCC2CCCO2)c1` (stereo not given) stands 10.9% (inactive); under `CCOC(=O)CN(C(=O)COc1nc(-c2ccccc2)cc(C)c1C#N)c1ccc(F)cc1`, 21.9% (inactive); under `CC(=O)N1CCSc2ccc(S(=O)(=O)N3CCC(C)CC3)cc21`, 2.83% (inactive).

Take `Cn1cc(CNC(=O)c2ccc(OC3CCN(Cc4ccccn4)CC3)cc2)cn1`: the inhibition was 16.2% (inactive). As to `CCNC(=O)NNC(=O)C1CC(c2cccs2)=NO1` (stereo not given), the inhibition is 19.8% (inactive). `COc1ccccc1N1CCN(CC(=O)NCCc2ccc(S(N)(=O)=O)cc2)CC1`: the inhibition was 16.7% (inactive).

For the compound `CCn1c(C)nc2c1C(=O)c1ccccc1C2=O`, the inhibition is -4.55% (inactive). As for `CC1C=CCC2C(=O)N(c3cccc(C(=O)N4CCCCCC4)c3)C(=O)C12` (stereo not given), the figure is 6.85% (inactive); as for `O=[N+]([O-])c1ccc2c(c1)C(O)n1nc(-c3ccccc3)nc1S2` (stereo not given), -9.43% (inactive); as for `Cc1cc(CNCc2c(C(=O)N(C)Cc3ccccc3)nc3ccccn23)nn1C`, 12.7% (inactive). With `O=C(Nc1cc(-c2ccccc2)nn1-c1ccccc1F)c1ccc([N+](=O)[O-])cc1`, the inhibition is -5.47% (inactive). As for `CC(=O)c1cnc(SCC(=O)O)nc1C`, the inhibition was -8.72% (inactive). Under `CCN(CC)CCCNC(=O)c1c(O)c2cc(F)cc3c2n(c1=O)C(C)CC3` (stereo not given) stands -10.8% (inactive); under `CCOCCCNC(=O)c1cn(CC(C)C)c(=O)c2c1c1ccccc1n2C`, 0.96% (inactive).

Take `CCn1nc(C(=O)NNS(=O)(=O)c2cc(/C=C/C(=O)O)cc(OC)c2OC)c2ccccc2c1=O`: the inhibition is 11.4% (inactive). As for `CCN(CC)S(=O)(=O)c1cccc(C(=O)NCC(=O)OCC(=O)NCc2ccccc2)c1`, the figure is 1.85% (inactive). With `CCCCCCCCn1c2c(c(=N)c3c1CCC3)CCCC2`, the inhibition is 89.8% (active). Under `Cc1ccc(NC(=O)CSc2sc3c(O)cc(=O)[nH]c3c2C#N)cc1C` stands 6.61% (inactive). As for `COc1ccc2c(c1)c(=Cc1ccc(N(C)C)cc1)c1cc(-c3ccccc3)[n+](C)n12`, the figure is 91.5% (active); as for `COc1ncnc2c1N=C1CC(C)(C)CC(N)=C1S2`, 22.7% (inactive); as for `O=C(COC(=O)c1ncc(Cl)c(Cl)c1Cl)NCc1cccs1`, -2.02% (inactive).

For the compound `Nc1nc(SCC(=O)NNc2c(Cl)cc(Cl)cc2Cl)n[nH]1`, the inhibition is 14.2% (inactive). With `CC(=O)Nc1sc2c(c1C(c1cccc(F)c1)N1CCN(CCO)CC1)CCCC2` (stereo not given), the inhibition was 5.02% (inactive). As for `Cc1ccsc1C(=O)OCC(=O)c1cc(C)n(CC2CCCO2)c1C` (stereo not given), the figure is 80.7% (active); as for `Cc1cc(C(=O)NNC(=O)CCC2CCCCC2)c(C)o1`, 2.29% (inactive). Under `COc1ccc(N2C(=O)C(O)C2c2ccc(C)cc2)cc1` (stereo not given) stands -10% (inactive); under `CC[C@H]1CN2CCc3cc(OC)c(OC)cc3[C@@H]2C[C@@H]1C[C@H]1NCCc2cc(OC)c(OC)cc21`, 103% (active); under `COc1cc(OC)c2c(c1)OC(=O)CC2c1cc(OC)c(OC)c(OC)c1` (stereo not given), 2.48% (inactive). On to `COc1cc(S(=O)(=O)N2CCN(C(=O)C3CC3)CC2)ccc1NC(C)=O`, for which the inhibition is 9.23% (inactive). As for `CCCOc1ccc(CN(CCO)CCO)cc1C(=O)OC`, the figure is 23.4% (inactive); as for `CCOc1ccc(NS(=O)(=O)c2cc(C)c(C)cc2C)cc1`, 0.32% (inactive). Under `O=C(NCc1ccncc1)C1CCCN(S(=O)(=O)c2ccc(Br)cc2)C1` (stereo not given) stands 2.98% (inactive); under `C/C=C/C(=O)Nc1ccc(N2CCN(c3ccc(C(F)(F)F)cn3)CC2)nc1`, -9.09% (inactive); under `C=CCn1c(CNS(=O)(=O)c2ccc(Br)cc2)nnc1SC`, -25.5% (inactive).

As to `COc1ccccc1-n1nnnc1S(=O)(=O)Cc1ccc(Cl)cc1`, the inhibition is 47.7% (inactive). `O=C1CN(C(=O)COC(=O)c2cnc(Cl)c(Cl)c2)c2ccccc2N1`: the inhibition was 0.85% (inactive). Turning to `N=c1ccn(CC(=O)NC(N)=O)c2ccccc12`, the inhibition is 19.2% (inactive). As for `CCn1ccnc1CN1CCCC(C(=O)c2ccc3c4c(cccc24)CC3)C1` (stereo not given), the inhibition was 4.32% (inactive). As for `O=C(O)C1=C(C(=O)O)C2CCC1C2`, the figure is -20.2% (inactive); as for `CC12CN(NC(=O)c3ccc(Cl)cc3)C3(C#N)CC1CCC23C` (stereo not given), 8.96% (inactive).

Values taken from PubChem BioAssay AID602396 (The Scripps Research Institute Molecular Screening Center, 2012).
